Experimental data as given in PubChem BioAssay AID488847 (NMMLSC, 2010).
Hit rate of the full screen: of about 330,000 compounds, about 1,900 (0.58%) were called active.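 Rule for the calls: active = inhibition of aptamer binding above 40%, roughly 3 SD of noise, on plates passing a quality check; inactive = the rest.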 The sample as a whole holds a higher share of actives than the screen did.

These compounds were tested against Beta-adrenergic receptor kinase 1 (Homo sapiens) (UniProt P25098) (assay: compounds blocking aptamer binding on GRK2 – biochemical, human GRK2, bead flow cytometry, HTS, primary screen (AID 488847;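 note: median bead fluorescence of bound FAM aptamer so fluorescent compounds give negative values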)). Settings: FAM-aptamer displacement from GRK2, at 10 µM, stronger effect = higher value.
Beta-adrenergic receptor kinase 1 (Homo sapiens), sequence (P25098 whole entry, looked up): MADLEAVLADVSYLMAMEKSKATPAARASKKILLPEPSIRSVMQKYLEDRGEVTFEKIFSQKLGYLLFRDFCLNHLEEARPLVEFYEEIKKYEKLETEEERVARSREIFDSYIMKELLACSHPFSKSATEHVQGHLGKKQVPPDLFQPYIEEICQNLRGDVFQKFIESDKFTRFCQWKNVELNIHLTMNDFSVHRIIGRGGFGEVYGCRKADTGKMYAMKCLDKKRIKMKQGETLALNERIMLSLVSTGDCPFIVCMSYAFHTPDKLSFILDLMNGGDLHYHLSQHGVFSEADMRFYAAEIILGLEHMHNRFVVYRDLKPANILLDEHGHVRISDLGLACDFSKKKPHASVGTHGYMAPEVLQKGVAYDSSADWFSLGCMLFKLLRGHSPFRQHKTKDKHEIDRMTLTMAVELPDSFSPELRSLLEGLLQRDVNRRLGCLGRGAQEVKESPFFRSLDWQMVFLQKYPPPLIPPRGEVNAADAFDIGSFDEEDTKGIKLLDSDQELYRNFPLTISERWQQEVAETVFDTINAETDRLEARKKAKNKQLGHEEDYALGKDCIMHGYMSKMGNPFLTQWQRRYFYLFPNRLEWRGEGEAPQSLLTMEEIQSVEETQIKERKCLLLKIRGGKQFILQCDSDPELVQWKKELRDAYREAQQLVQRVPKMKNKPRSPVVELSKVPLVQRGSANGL

Row | SMILES | inhibition of aptamer binding
1 | Cc1nn(Cc2ccc(Cl)c(Cl)c2)c(C)c1NC(=O)c1cc(C2CC2)on1 | 0% (inactive)
2 | C=CC[C@@H](CC(=O)N[C@H](CO)Cc1ccccc1)C(=O)N[C@H](C)COC(=O)[C@@H](CC=C)Cc1ccc(F)cc1 | 26% (inactive)
3 | CCOC(=O)c1sc2nc(CSc3ccccc3)[nH]c(=O)c2c1C | 75% (active)
4 | CC1CCCCC1NC(=O)c1cc(=O)[nH]c2ccccc12 (stereo not given) | 0% (inactive)
5 | Cc1ccc(C)c(S(=O)(=O)N2CCN(c3ncnc4sccc34)CC2)c1 | 2% (inactive)
6 | Cc1ccccc1-n1cc(CNC(=O)CC2C(=O)NCCN2C/C=C/c2ccccc2)cn1 (stereo not given) | 0% (inactive)
7 | COc1ccccc1S(=O)(=O)c1c(C)cc(C)[nH]c1=O | 1% (inactive)
8 | CN(C(=O)c1cccc([N+](=O)[O-])c1)c1ccccc1C(=O)NCc1ccccc1 | 1% (inactive)
9 | COc1ccc(C(=O)CCC(=O)Nc2ccc(Cl)cc2)cc1 | 1% (inactive)
10 | CCOC(=O)c1ccc(N/C(=N/S(=O)(=O)c2ccccc2)c2ccccc2)cc1 | 0% (inactive)
11 | O=C(O)c1ccc2c(c1)C(=O)N(c1ccc(/C=C/C(=O)c3ccccc3)cc1)C2=O | 46% (active)
12 | O=C(NCc1cccc(Cl)c1)C1CCC(=O)N(C2CC2)C1 (stereo not given) | 30% (inactive)
13 | O=C(NNC(=S)NC1CC2CCC1C2)c1ccc(Cl)cc1 (stereo not given) | 2% (inactive)
14 | COc1cccc(OC)c1C(=O)Nc1ccc(Cc2ccncc2)cc1 | 55% (active)
15 | CCOC(=O)N1CCC(NC(=O)C(C)n2c3ccccc3c3cnn(C)c(=O)c32)CC1 (stereo not given) | 4% (inactive)
16 | CC1CCCCC1NC(=O)CN1CCC(O)(c2ccc3c(c2)OCO3)CC1 (stereo not given) | 1% (inactive)
17 | COc1ccc(Nc2nc(-c3cccnc3)nc3ccccc23)cn1 | 60% (active)
18 | Cc1cc2cc(CNC(=O)c3cccs3)ccc2[nH]1 | 44% (active)
19 | Fc1ccc(CNc2nc3ccccc3n3nnnc23)cc1 | 2% (inactive)
20 | Cc1nc(Nc2ccc3c(c2)OCCO3)c2nnn(Cc3ccccc3Cl)c2n1 | 0% (inactive)
21 | COc1cc2c(-c3ccc4c(c3)OCO4)c(-c3ccsc3)oc(=O)c2cc1OC | 0% (inactive)
22 | Cc1ccn2cc(C(=O)NC3CCN(Cc4ccccc4)CC3)nc2c1 | 0% (inactive)
23 | CC(C)CC(=O)Nc1ccc(Cc2ccncc2)cc1 | 0% (inactive)

Row | SMILES | inhibition of aptamer binding
24 | CCOC(=O)c1cccc(NC(=O)c2ccc(F)cc2F)c1 | 3% (inactive)
25 | CCOc1ccccc1C(=O)NCc1ccco1 | 50% (active)
26 | Cc1ccc2c(c1)C1CN(C)CCC1N2S(=O)(=O)c1ccc(Oc2ccc([N+](=O)[O-])cc2)cc1 (stereo not given) | 0% (inactive)
27 | COc1ccc(Nc2cc(Sc3ccc(OC)cc3)ncn2)cc1 | 46% (active)
28 | COc1ccc(C(=O)NCCSc2ccccc2C)cc1 | 0% (inactive)
29 | O=C(Nc1ccccc1)Nc1ccc(C(F)(F)F)cn1 | 0% (inactive)
30 | CCOC(=O)c1ccc(S(=O)(=O)N(CCO)Cc2cc3cc(OC)c(OC)cc3[nH]c2=O)cc1 | 0% (inactive)
31 | CCC(C)(C(=O)NC1CCCC1)N(C(=O)CNC(C)=O)c1ccc(C)cc1 (stereo not given) | 3% (inactive)
32 | C/C(=N\N=C(N)N)c1ccc(Cl)cc1 | 0% (inactive)
33 | CCc1cc2c(=O)c(-c3nc4ccccc4n3C)c(CCCC(=O)O)oc2cc1OC(=O)C(C)(C)C | 1% (inactive)
34 | CCOc1cc(NC(=S)NCc2ccco2)c(OCC)cc1NC(=O)c1ccco1 | 0% (inactive)
35 | COc1ccc(OC)c(CNC(=O)Cn2nc(C)c3c(C)n(-c4ccc(C)cc4)nc3c2=O)c1 | 0% (inactive)
36 | COc1ccccc1OCCNC(=O)c1cc([N+](=O)[O-])cc([N+](=O)[O-])c1 | 0% (inactive)
37 | O=C(N[C@H]1C/C=C\C(c2ccc(F)cc2)N(Cc2ccccc2)C(=O)C1)OCC1c2ccccc2-c2ccccc21 (stereo not given in full) | 0% (inactive)
38 | O=C(Nc1nnc(-c2ccccc2)o1)c1cccc(S(=O)(=O)N2CCOCC2)c1 | 49% (active)
39 | CN(CC(=O)Nc1ccc(C(N)=O)cc1)S(=O)(=O)c1ccc2c(c1)OCCO2 | 0% (inactive)
40 | CCN1C(=O)[C@H]2[C@@H](c3ccc(-c4ccc(OC)cc4)cc3)N[C@@](Cc3ccccc3)(C(=O)OC)[C@H]2C1=O | 43% (active)
41 | CC1CCC(NC(=O)c2ccc(N3CCCC3=O)cc2)CC1 (stereo not given) | 0% (inactive)
42 | Cc1cc2c(cc1S(=O)(=O)CCC(=O)NCc1ccccc1)OCC(=O)N2 | 2% (inactive)
43 | Cc1cc(C)c2nc(N3CCC(C(=O)NCCN4CCOCC4)CC3)sc2c1 | 1% (inactive)
44 | Cc1nn(CC(=O)NCc2ccccn2)c(C)c1[N+](=O)[O-] | 1% (inactive)
45 | CN1CCN(c2nc3c(c(=O)[nH]c(=O)n3C)n2Cc2cccc3ccccc23)CC1 | 0% (inactive)
46 | Cc1ccc(-c2cc(C(=O)NC3CCN(Cc4ccccc4)CC3)c3ccccc3n2)cc1 | 0% (inactive)

Row | SMILES | inhibition of aptamer binding
47 | CCc1cccc(CC)c1NC(=S)NCc1ccc2[nH]c(C)cc2c1 | 0% (inactive)
48 | O=C(NCCCN1CCCCC1)c1ccc2c(c1)NC(=O)C(N1CCOCC1)S2 (stereo not given) | 3% (inactive)
49 | CC1=NCCN1S(=O)(=O)c1ccc(Br)c(C)c1 | 8% (inactive)
50 | Cc1cc(/C=C2/SC(=O)N(CC(=O)OC(C)C)C2=O)c(C)n1C | 2% (inactive)
51 | Cn1c(N2CCOCC2)c(C=O)c2ccccc21 | 0% (inactive)
52 | COc1ccc(CN2C3CCCC2CC(NC(=O)c2cccc(F)c2)C3)cc1 (stereo not given) | 0% (inactive)
53 | CC(C)c1ccc(/C=C2\NC(=O)NC2=O)cc1 | 0% (inactive)
54 | O=C1c2ccccc2C2=Nc3ccccc3SC(c3ccccc3F)C12 (stereo not given) | 0% (inactive)
55 | C=CCNC(=O)CC12CC3CC(C1)CC(CC(=O)NCC=C)(C3)C2 | 1% (inactive)
56 | CCC(C)(C(=O)Nc1ccccc1C)N(C(=O)CNC(C)=O)c1ccc(C)cc1 (stereo not given) | 1% (inactive)
57 | Cc1ccc(S(=O)(=O)C2(S(=O)(=O)c3ccc(C)cc3)CCCC2)cc1 | 0% (inactive)
58 | CCN1C(=O)/C(=C\N2CCN(c3cccc(Cl)c3)CC2)SC1=S | 3% (inactive)
59 | COc1ccc(CN2CCN(Cc3cn(C)nc3-c3ccccc3)CC2CCO)c(C)c1C (stereo not given) | 0% (inactive)
60 | CCn1nc(C)c(NC(=O)/C=C/c2ccc(OC)c(COc3ccc(Br)cc3)c2)c1C | 1% (inactive)
61 | Cc1noc(C)c1COc1ccccc1C(=O)N(C)CC(=O)Nc1cccc(F)c1 | 1% (inactive)
62 | Cc1ccc(Nc2nc(N)nc(CN3CCN(Cc4ccccc4)CC3)n2)cc1Cl | 1% (inactive)
63 | COc1ccc(C2C(C#N)=C(N)Oc3cc(N)ccc32)cc1OC (stereo not given) | 0% (inactive)
64 | C=C(C)C(=O)Nc1cccc(C2=NOC3(C2)C[C@H](C(N)=O)N(C(=O)C(c2ccccc2)c2ccccc2)C3)c1 (stereo not given in full) | 91% (active)
65 | Cc1ccc(CNC(=O)c2cc(-c3ccccc3C)n(CC3CC(c4cccc([N+](=O)[O-])c4)=NO3)n2)cc1 (stereo not given) | 0% (inactive)
66 | Cc1ccc(Sc2cc(C(=O)c3ccccc3C(=O)O)ccc2[N+](=O)[O-])cc1 | 0% (inactive)
67 | CC(Oc1ccc(F)cc1)C(=O)N1CCN(c2ncccn2)CC1 (stereo not given) | 6% (inactive)
68 | C=CCSc1nc2c(c(=O)[nH]1)C(C(C)C)C(C#N)=C(N)O2 (stereo not given) | 2% (inactive)
69 | C/C(=N\OCC(=O)O)c1ccc(Cl)cc1 | 58% (active)

Row | SMILES | inhibition of aptamer binding
70 | O=C(NC(=O)c1cc(OCC(F)(F)F)ccc1OCC(F)(F)F)Nc1ccccc1 | 98% (active)
71 | OCCC1CN(Cc2ccc(Oc3ncccn3)cc2)CCN1CCc1ccccc1 (stereo not given) | 0% (inactive)
72 | CC(=O)N1CCc2cc(Br)cc(S(=O)(=O)CCC(=O)Nc3c(C)n(C)n(-c4ccccc4)c3=O)c21 | 0% (inactive)
73 | Cc1nc(Nc2ccc(S(=O)(=O)N3CCCC3)cc2)c2nnn(Cc3ccccc3)c2n1 | 0% (inactive)
74 | CCOC(=O)C1CCCN(Cc2nc(N)nc(Nc3ccc(C)cc3)n2)C1 (stereo not given) | 60% (active)
75 | CC(NCc1cccs1)C(=O)Nc1cc(Cl)cc(Cl)c1 (stereo not given) | 0% (inactive)
76 | COc1ccc(S(=O)(=O)N2CCOCC2)cc1C(=O)NC1CCCCC1 | 3% (inactive)
77 | Cc1ccc(OCc2cc(C(=O)N(C)CCn3ccnc3C)no2)cc1C | 4% (inactive)
78 | O=C(NCc1cccc(Cl)c1)C1CCN(c2nnc(N3CCCC3=O)s2)CC1 | 0% (inactive)
79 | COc1ccccc1N(C)S(=O)(=O)c1ccc(Cl)c(C(=O)Nc2ccncc2)c1 | 0% (inactive)
80 | Cc1nn2cc(-c3ccc(Cl)cc3)cnc2c1Br | 4% (inactive)
81 | O=C(NC1CCCC1)C(c1ccc(N2CCOCC2)cc1)N(C(=O)c1ccco1)c1ccccc1F (stereo not given) | 1% (inactive)
82 | CCOC(=O)C1CCCN(CCSc2ccc(C)cc2)C1 (stereo not given) | 0% (inactive)
83 | CC(C)(C)NC(=O)/C(=C/c1cccnc1)NC(=O)c1ccco1 | 4% (inactive)
84 | O=[N+]([O-])c1cc(Cl)cc(/C=N/NC(=S)Nc2cc(S(=O)(=O)N3CCOCC3)ccc2Cl)c1O | 98% (active)
85 | CC(NC(=O)c1ccc(N2CCNCC2)c([N+](=O)[O-])c1)C12CC3CC(CC(C3)C1)C2 (stereo not given) | 0% (inactive)
86 | Cc1csc(=O)n1CC(=O)OCC(=O)N(CC(C)C)c1c(N)n(Cc2ccccc2)c(=O)[nH]c1=O | 98% (active)
87 | O=C(c1ccc(F)cc1)N1CCCC(C(=O)N2CCCCC2)C1 (stereo not given) | 1% (inactive)
88 | COc1cc(/C=N/NC(=O)c2ccc(N3CCCC3=O)cc2)ccc1O | 49% (active)
89 | Cc1cccc(Nc2ccccc2C(=O)NCc2ccco2)c1C | 0% (inactive)
90 | Cc1ccc(OCCNC(=O)CCNS(=O)(=O)c2ccc(Br)cc2)cc1 | 1% (inactive)
